# According to PubChem BioAssay AID504558 (Broad Institute, 2011):
# In all, about 350,000 compounds went through this assay and about 2,400 (0.69%) were called active. Only a selection was taken, and actives are over-represented in it overall. A number with no mark means an inactive call. Cut-off read from the data, not from the text of the source: active = inhibition above about 41%; inconclusive = no clear call, values can overlap the other calls; inactive = below that.
# Test: blockers of LMP1-induced NF-kB reporter signal – cell-based, luminescence, single point, primary screen (AID 504558);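 note: 0% = neutral control wells and 100% = reference inhibitor control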
# Details: LMP1-induced NF-kappaB luciferase reporter cells, at 12.5 µM, stronger effect = higher value
row,SMILES,inhibition
1,O=C(NCc1ccccc1CN1CCCC1)C1CCN(S(=O)(=O)c2ccc(Cl)cc2)CC1,-3.5%
2,COc1ccc(CNc2ncnc3ccccc23)cc1,41.7% (active)
3,CC1CCN(C(=O)CSc2nnc(-c3ccco3)n2N)CC1,-6.21%
4,O=C(COC(=O)c1ccc(S(=O)(=O)N2CCCCCC2)cc1)Nc1ccccc1C(F)(F)F,-10.6%
5,COc1ccc(C(=O)NC2=NCCS2)c(OC)c1,14.4%
6,COC(=O)CCNc1ccc2c(c1)OCCO2,45.2% (active)
7,O=C(NN=Cc1ccccc1O)NN=Cc1ccccc1O,33.4%
8,CC(OC(=O)c1ccc(Cl)cc1O)C(=O)NCCC1=CCCCC1 (centres undefined),-1.59%
9,O=C(O)CCCc1ccccc1,65.7% (active)
10,COc1ccc(OC)c(-c2csc(-c3cccs3)n2)c1,0.747%
11,CCN1C(=O)[C@H]2[C@@H](c3ccccc3)N[C@]3(CCCN(Cc4ccc(C)cc4)C3=O)[C@H]2C1=O,-1.4%
12,O=C(c1ccccc1)N1CCN(c2cc(-c3ccccc3)nc3cc(-c4cccc(Cl)c4)nn23)CC1,-2.14%
13,O=c1oc2ccccc2cc1-c1cn(-c2ccccc2)c(=S)[nH]1,73.5% (active)
14,O=C1c2ccccc2-c2ccccc2NC1O (centres undefined),5.68%
15,CNC(=O)C[C@H]1C(=O)N(c2ccc(OC)cc2)C[C@@H]1Cc1ccccc1,-2.06%
16,Cc1cc2ccccc2n1CCNC(=O)COc1ccc2ccccc2c1,52.5% (active)
17,CCCCN1CC(C)(C)[C@H](CC(=O)Nc2ccc(Br)cc2)C1=O,3.19%
18,CN(C)C(CNC(=O)c1cccc(S(=O)(=O)N2CCc3ccccc3C2)c1)c1ccccc1 (centres undefined),-16.9%
19,CC1=C(C(=O)N(C)C)CC(CC(=O)NCCN2CCOCC2)C(=O)N1Cc1ccccc1 (centres undefined),-6.42%
20,CC[C@H]1CN2CCc3cc(OC)c(OC)cc3[C@@H]2C[C@@H]1C[C@H]1NCCc2cc(OC)c(OC)cc21,89.9% (active)
21,COc1ccc(NC(=O)c2cc(=O)[nH]c3ccccc23)cc1S(=O)(=O)N1CCOCC1,-9.47%
22,O=C(OCc1ccccc1)N1CCC2CC1c1ccc(-c3ccc4c(c3)OCO4)cc12 (centres undefined),-5.51%
23,Cc1ccc(CCNC(=O)CN2C(=O)CSc3ccc(S(=O)(=O)N4CCOCC4)cc32)cc1,-9.19%

row,SMILES,inhibition
1,COc1ccc(CS(=O)/C(Cl)=C(/Cl)C(=O)Nc2ccc(OC)nc2)cc1 (centres undefined),85% (active)
2,CCc1cc(-c2nnn(CCC3COCCO3)c2CC)ccc1-c1cn(Cc2ccc3ccccc3c2)nn1 (centres undefined),0.755%
3,Cc1ccc(-c2cc(N)on2)cc1,-11.1%
4,Cc1ccc(Cc2c(-c3ccc(C)cc3)nc3c4ccccc4ccn23)cc1,-19.4%
5,Cc1cccc(-n2ncc3c(=O)[nH]c(SCC(=O)Nc4cc(C)on4)nc32)c1,-3.93%
6,COc1cnc(-c2ccccn2)nc1Oc1ccc(C(C)(C)C)cc1,-4.07%
7,CCn1c(SCC(=O)N2CCCC2=O)nc2ccccc21,6.54%
8,O=C(C[C@H]1C[C@H]2c3cc(NS(=O)(=O)c4ccc(F)cc4)ccc3O[C@H]2[C@H](CO)O1)NCc1cc(F)ccc1F,4.21%
9,COc1cccc2c1C(=O)c1c(O)c3c(c(O)c1C2=O)CC(O)(C(C)=NNC(=O)c1ccc(Cl)c(Cl)c1)CC3OC1CC(N)C(O)C(C)O1 (centres undefined),70% (active)
10,CC(/C=N/NC(=O)c1cc(-c2ccc3ccccc3c2)n[nH]1)=C\c1ccco1,-39.1%
11,CN(C)/C=C1\C=C(c2ccccc2)OC1=O,-8.13%
12,COCCCN1C(=O)C(CC(=O)NCc2cccs2)CC(C(=O)N2CCOCC2)=C1C (centres undefined),-3.59%
13,Cc1noc(C)c1S(=O)(=O)N(C)C[C@H]1OCCCC[C@@H](C)Oc2ccc(NC(=O)CCCN(C)C)cc2C(=O)N([C@H](C)CO)C[C@@H]1C,-4.38%
14,C=CCOc1cccc(C2C(C(=O)c3ccc(C)o3)=C(O)C(=O)N2CCN2CCOCC2)c1 (centres undefined),1.89%
15,CCN(CC)C(=O)N(CC)Cc1ccccc1,2.28%
16,Cc1ccc(S(=O)(=O)N(CCc2ccccc2)c2ccc3c(c2)C2CC3CCN2C(=O)OCc2ccccc2)cc1 (centres undefined),-3.7%
17,Cc1nc(SCc2ccc(F)cc2)c([N+](=O)[O-])[nH]1,2.2%
18,C/C(=N\OCC(=O)O)c1ccc(Cl)cc1,-9.17%
19,CCN(CC)C(=O)C(C)N1c2cccc3cccc(c23)S1(=O)=O (centres undefined),11.1%
20,CC(C)c1cc(C(=O)N(C)C2CCCN(Cc3ccccc3F)C2)n(C)n1 (centres undefined),3.75%
21,CC(Sc1ccc(S(=O)(=O)N2CCN(C)CC2)cn1)C(=O)NC1CCCC(C)C1C (centres undefined),-17.5%
22,CC1CCCC(C)N1C(=O)COC(=O)c1ccccc1C(=O)c1ccccc1 (centres undefined),-3.93%
23,Nc1nnn(CC(=O)N/N=C/c2ccc(O)cc2)n1,-8.43%

row,SMILES,inhibition
1,Cn1nc(N)c2ncc(C(Cl)(Cl)Cl)nc21,1.82%
2,CCOc1ccc(NS(=O)(=O)c2ccc(C(=O)NCC3CCCO3)cc2)cc1 (centres undefined),-2.59%
3,c1c2c(cc3sc(N4CCCCC4)nc13)OCCO2,58% (active)
4,C[C@@H]1CN([C@@H](C)CO)C(=O)c2cc(NS(C)(=O)=O)ccc2O[C@@H](C)CCCCO[C@H]1CN(C)C(=O)Nc1ccc2c(c1)OCO2,-2.68%
5,COc1ccc(-c2csc(Nc3cccc(C)n3)n2)cc1OC,56.6% (active)
6,Cc1ccc(-c2nc3ccc(Cl)cn3c2Cc2ccccc2)cc1,-21.9%
7,COc1cccc(OCC(=O)NCCS(=O)(=O)N2CCN(c3ccccc3)CC2)c1,1.31%
8,CC1CCN(c2ccc3c(c2)S(=O)(=O)c2cc(C(=O)O)ccc2C3=O)CC1,-11.1%
9,Cc1ccc(-c2ccc(CN3C(C)C(=O)N(Cc4cn(CCC5OCCCO5)nn4)CCS3(=O)=O)cc2)cc1 (centres undefined),3.6%
10,CC(=O)Nc1c(-c2ccc(C)cc2)nc2ccc(Cl)cn12,6.02%
11,O=C(O)CCC(=O)N(Cc1ccccc1)Cc1ccccc1,-12%
12,OC(COc1ccccc1)CN1CCN(c2cccc(Cl)c2)CC1 (centres undefined),46.9% (active)
13,O=C(O)c1ccc(N/N=C/c2ccc3ncccc3c2)cc1,44.3% (active)
14,C[C@@H]1CN([C@@H](C)CO)C(=O)c2cc(Br)cnc2O[C@H]1CN(C)Cc1ccc(-c2ccccc2)cc1,-10.5%
15,COC(=O)c1ccc(NCc2cc(O)ccc2O)cc1,-94.1%
16,COC(=O)c1[nH]c2ccccc2c1NC(=O)CN1CCCc2ccccc21,-17.6%
17,O=C(COc1ccc(S(=O)(=O)Nc2cccc(C(F)(F)F)c2)cc1)N1CCOCC1,5.55%
18,OC(COc1ccc2c(c1)CCC2)CN1CCN(c2cccc(Cl)c2)CC1 (centres undefined),-1.09%
19,O=C(c1ccccc1)N1CCN(C(=O)c2cc3nc(-c4ccccc4)cc(C(F)(F)F)n3n2)CC1,6.54%
20,CC(OC(=O)c1cccc(S(=O)(=O)N2CCOCC2)c1)C(=O)NCC1CCCCC1 (centres undefined),-1.25%
21,C[C@@H]1CN([C@@H](C)CO)C(=O)CCCn2nncc2CO[C@@H]1CN(C)S(=O)(=O)c1ccc(-c2ccccc2)cc1,-1.13%
22,Cc1cccn2c(=O)c3cc(C(=O)NC4CCCCC4)sc3nc12,-2.71%
23,COc1cccc2cc(C(=O)N3CCN(C(=O)c4ccccc4)CC3)c(=O)oc12,-0.766%

row,SMILES,inhibition
1,O=C(Nc1cc(F)ccc1F)c1ccc2c(=O)n3c(nc2c1)CCC3,-23.7%
2,O=C1CCC(C(=O)OCC(=O)Nc2ccc(OC(F)F)cc2)=NN1,-2.22%
3,Cc1ccc(-c2nnn(CC(=O)N(CCO)C(C(=O)NC(C)(C)C)c3ccncc3)n2)cc1 (centres undefined),-24.9%
4,CCCCCCCCCCOC(=O)C[N+](C)(C)CC1CCCCC1O (centres undefined),51% (active)
5,Oc1c(Cl)cc(Cl)c(Cl)c1Cc1c(O)c(Cl)cc(Cl)c1Cl,52.3% (active)
6,S=C(NN=Cc1ccccn1)Nc1ccccn1,76.3% (active)
7,COc1cccc(CNc2nc(C(F)(F)F)nc3ccccc23)c1,-0.361%
8,OCCCNc1nccc(-c2cc(Nc3cccc(Cl)c3)ncn2)n1,88.6% (active)
9,CC(=NNC(N)=O)C1CC2CCC1CC2 (centres undefined),4.52%
10,CCOC(=O)C(=Cc1ccccc1)C(=O)c1ccccc1,31.5%
11,COc1cc(SC)ccc1C(=O)NNC(=O)C1COc2ccccc2O1 (centres undefined),3.35%
12,CNC(=O)c1ccc(CN(C)C(=O)c2cc(C3CC3)nc3c2cnn3C(C)C)cc1,-3.68%
13,CS(=O)(=O)N1CCN(C(=O)c2cc3ccccc3oc2=O)CC1,9.53%
14,CCOC(=O)c1c(C)[nH]c(C)c1S(=O)(=O)NCCCc1ccco1,-0.931%
15,COc1ccc(C(=O)Nc2ccccc2C(=O)N/N=C/c2ccc(O)c(OC)c2)cc1,66.5% (active)
16,CCCNC(=O)C1CC(=O)N(c2ccc(OCc3ccccc3)cc2)C1 (centres undefined),-15.7%
17,COCOCCn1cc(CN2CCS(=O)(=O)N(Cc3ccc(-c4ccccc4)cc3)C(CC(C)C)C2=O)nn1 (centres undefined),1.98%
18,COc1ccc(C2=Nc3cc(C)ccc3OC2)cc1,91.3% (active)
19,O=C(CSCc1ccc(Br)cc1)Nc1ccc(S(=O)(=O)N2CCCCCC2)cc1,-7.38%
20,O=C(c1ccc2nc(N3CCOCC3)sc2c1)N1CCN(c2ccc(Cl)cc2)CC1,3.45%
